Source: PubChem
RORg inh – blocks mouse ROR gamma transcriptional activity; 310,000 tested, 5.4% active; Drosophila S2 Gal4-RORgamma UAS-luciferase reporter, 20 h; AID 2551; P51450; Potency, µM (titrated, usually from 53.6 µM), usual class: inhibitors; also: nearly all actives have a fitted effect of over 60% in size
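A Gal4/UAS one-hybrid system in insect cells: metallothionein-promoter Gal4–ROR gamma fusion plus Photinus luciferase reporter. Copper sulfate 700 uM final, 20 hr ambient incubation, luminescent detection after 10 min with reagent.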
TDP1 cell CPT – DT40-hTDP1 cell growth loss with CPT; chicken DT40 Tdp1-/-;hTDP1 cells + 20 nM CPT, ATP luminescence, 48 h; Potency, µM (doses to about 46.2 µM), most hits filed as inhibitors; 420,000 tested, 12% active; also: nearly all actives have a fitted effect of over 55% in size
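Chicken DT40 Tdp1-/- cells complemented with human TDP1, 400 cells/well, exposed to compounds plus 20 nM camptothecin for at least 48 h at 37 C; viability read as ATP content by CellTiter-Glo luminescence.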
VP16 counter – counter-screen for ROR gamma inhibitors: Gal4-VP16 reporter; Potency, µM (series often up to 53.6 µM), actives largely listed as inhibitors; 310,000 tested, 3.5% active; Drosophila S2 Gal4-VP16 UAS-luciferase, luminescence, 20 h; AID 2546;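 also: Gal4-VP16 expression switched on by copper sulfate through the metallothionein promoter; nearly all actives have a fitted effect of over 50% in size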
TDP1 inh – blocks human tyrosyl-DNA phosphodiesterase 1; 350,000 tested, 0.28% active; AID 485290; recombinant TDP1, AlphaScreen DNA substrate cleavage; Potency, µM (series often up to 130 µM), actives largely listed as inhibitors; also: nearly all actives have a fitted effect of over 40% in size
Target sequence (Q9NUW8 whole entry, looked up): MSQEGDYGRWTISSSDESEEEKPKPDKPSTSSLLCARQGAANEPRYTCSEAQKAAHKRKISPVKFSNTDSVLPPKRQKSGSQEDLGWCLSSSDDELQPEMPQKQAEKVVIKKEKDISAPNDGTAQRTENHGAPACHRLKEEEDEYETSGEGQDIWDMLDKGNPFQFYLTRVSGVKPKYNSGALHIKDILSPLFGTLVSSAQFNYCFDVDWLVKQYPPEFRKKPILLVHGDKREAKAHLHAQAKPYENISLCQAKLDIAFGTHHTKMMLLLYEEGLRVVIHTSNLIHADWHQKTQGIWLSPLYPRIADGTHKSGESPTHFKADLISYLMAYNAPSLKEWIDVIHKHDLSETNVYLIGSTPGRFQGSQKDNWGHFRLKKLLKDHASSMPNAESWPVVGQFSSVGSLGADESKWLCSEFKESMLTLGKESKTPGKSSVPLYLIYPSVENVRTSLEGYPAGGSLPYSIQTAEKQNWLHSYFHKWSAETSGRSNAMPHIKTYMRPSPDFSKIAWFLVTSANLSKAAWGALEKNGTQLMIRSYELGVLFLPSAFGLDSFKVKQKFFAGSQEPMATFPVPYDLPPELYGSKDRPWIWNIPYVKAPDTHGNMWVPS
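Enzyme-compound mixtures sat 15 min at room temperature, followed by a 5 min reaction with 15 nM final substrate and 10 min with AlphaScreen beads. Recombinant human Tdp1 was used at 1 nM final.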
TDP1 cell noCPT – qHTS for Inhibitors of human tyrosyl-DNA phosphodiesterase 1 (TDP1): qHTS in cells in absence of CPT; 420,000 tested, 15% active; Potency, µM (doses to about 46.2 µM), usual class: inhibitors; DT40 Tdp1-/- hTDP1 cells, no CPT, ATP luminescence, 48 h; also: nearly all actives have a fitted effect of over 55% in size
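Compound effects on proliferation are scored in DT40 Tdp1-/-;hTDP1 cells in the absence of CPT. ATP levels (CellTiter-Glo luminescence) are recorded after a ≥48 hr, 37 °C incubation.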
Of the large screens only hits and unclear results are named; the others gave an inactive call; ! = not active in a repeat. Shown are actives, neighbours in structure and some others; about 19% of the full set was active somewhere. Calls follow the shape of the dose curve; as a rule, active = well fitted curve in the direction sought with a large enough effect; inconclusive = small, poorly fitted or top-dose-only effect, or another doubt; inactive = no such curve, though single readings can be large; an effect the other way counts as inactive or inconclusive.

CSc1nc2ccc(NC(=O)c3nn(C(C)C)c(=O)c4ccccc34)cc2s1	TDP1 cell CPT 18µM, VP16 counter inconclusive, TDP1 cell noCPT inconclusive
CCC(CC)C(=O)Nc1ccc(C(=O)OCc2cc(=O)n3nc(C4CC4)sc3n2)cc1	TDP1 cell noCPT inconclusive (no result: RORg inh, VP16 counter)
CCCCc1ccc(NC(=S)NCCc2ccc(S(N)(=O)=O)cc2)cc1	RORg inh inconclusive, VP16 counter 8.9µM, TDP1 cell noCPT inconclusive
Cc1ccc(S(=O)(=O)Cc2ccc(C(=O)N3CCN(c4cccc(C)c4C)CC3)o2)cc1	TDP1 cell CPT 1.8µM, TDP1 cell noCPT 2.6µM
COc1ccccc1NCCC(=O)OCC(=O)Nc1cccc(S(=O)(=O)N(C)C)c1	none (no result: RORg inh, VP16 counter)
Cc1cc(N2CCOCC2)nc2ccc(NC(=S)NCc3ccc4c(c3)OCO4)cc12	RORg inh 22µM, TDP1 cell CPT inconclusive, VP16 counter inconclusive, TDP1 cell noCPT 18µM
CC1(c2ccc(OC(F)F)cc2)NC(=O)N(CC(=O)Nc2ccc3c(c2)OCO3)C1=O (centres undefined)	TDP1 cell CPT 16.4µM, TDP1 cell noCPT inconclusive
COc1ccccc1-n1c(CCC(=O)O)ccc1-c1ccccc1	none (no result: TDP1 inh)
CN(C)S(=O)(=O)c1ccc(C(=O)Nc2cc3c(cc2C(=O)O)OCCCO3)cc1	none
CCN(CC)C(=O)c1sc2c(c1C)c(=O)n(CCc1ccccc1)c(=O)n2Cc1ccc(C)cc1	TDP1 cell CPT 21µM, TDP1 cell noCPT inconclusive (no result: RORg inh, VP16 counter)
COc1cc(=O)oc(-c2ccccc2)c1C(C)=O	none (no result: RORg inh, VP16 counter, TDP1 inh)
Cc1cc(SCC2=NNC(=O)C2)c(Cl)cc1Cl	none
COC(=O)c1ccc2c(c1)N(Cc1nc(-c3ccc(Cl)cc3)oc1C)C(=O)C1CCCN21 (centres undefined)	TDP1 cell CPT 21µM, TDP1 cell noCPT inconclusive (no result: RORg inh, VP16 counter, TDP1 inh)
Cc1cccc2cc3c(N)c(C(=O)N4CCc5ccccc54)sc3nc12	TDP1 cell CPT 3.7µM, TDP1 cell noCPT 2.9µM
C=CCn1c2ccccc2c2nnc(SCCN3CCOCC3)nc21	TDP1 cell noCPT inconclusive (no result: TDP1 inh)
COC(=O)[C@@]12C[C@@H](CC(=O)NCC34CC5CC(CC(C5)C3)C4)C(=O)N(CCc3ccc(OC)c(OC)c3)C1=CCC(C)(C)C2	TDP1 cell CPT 16µM, TDP1 cell noCPT 15µM (no result: RORg inh, VP16 counter, TDP1 inh)
COC(=O)CCc1c(C)[nH]c(=S)[nH]c1=O	none
Cc1cccc(C)c1NC(=S)NCCc1ccc(O)c(O)c1	RORg inh 7.9µM, TDP1 cell CPT 16µM, VP16 counter inconclusive, TDP1 cell noCPT 13µM
CCCCn1c(=S)[nH]c2cc(S(=O)(=O)N3CCOCC3)ccc21	TDP1 cell CPT inconclusive, TDP1 cell noCPT inconclusive (no result: RORg inh, VP16 counter)
COc1ccc(CCN2CCC(Nc3nc4ccccc4n3Cc3ccc(F)cc3)CC2)cc1	RORg inh 14.1µM!, TDP1 cell CPT 14.6µM, VP16 counter inconclusive, TDP1 cell noCPT 7.31µM
N#Cc1c(-c2ccccc2)cc(-c2ccccc2)nc1SCC(O)CS(=O)(=O)Cc1ccccc1 (centres undefined)	TDP1 cell CPT 10.3µM, TDP1 cell noCPT 5.8µM (no result: RORg inh, VP16 counter)
COc1cc(OC)c2c(-c3ccccc3)cc(=O)oc2c1C(CCN1CCN(c2ccccc2)CC1)c1ccc(N(C)C)cc1 (centres undefined)	TDP1 cell CPT 15µM, TDP1 cell noCPT 23µM
COc1ccc(/C(O)=C2/C(=O)C(=O)N(c3ccccn3)C2c2ccc(OC)cc2)cc1 (centres undefined)	none (no result: TDP1 inh)
COC(=O)[C@@]12C[C@@H](CC(=O)NCCCN3CCCC3=O)C(=O)N(CCc3ccc(OC)c(OC)c3)C1=CCC(C)(C)C2	none (no result: RORg inh, VP16 counter, TDP1 inh)
CC(=O)c1cc(CC=C(C)C)c(O)cc1O	RORg inh inconclusive, TDP1 cell CPT inconclusive, TDP1 cell noCPT inconclusive
c1ccc(-c2cc(CSc3nc4ccccc4[nH]3)on2)cc1	TDP1 cell CPT 12µM, VP16 counter inconclusive, TDP1 cell noCPT 21µM
COc1ccc(CNC(=O)c2cc3cc(OC)ccc3oc2=O)cc1	RORg inh inconclusive, TDP1 cell CPT 18µM, TDP1 cell noCPT 12µM
Cc1sc(NC(=O)c2sc3nc4c(C)cccc4cc3c2N)c(C#N)c1C	RORg inh inconclusive, TDP1 cell CPT inconclusive, TDP1 cell noCPT 15µM
Cc1ccc(C(=O)NCCn2c(C)cc3ccccc32)cc1C	TDP1 cell CPT 12µM, TDP1 cell noCPT 10µM (no result: RORg inh, VP16 counter)
COc1ccc(CN(C)C(=O)C2CSC3(C)CCC(=O)N23)cc1 (centres undefined)	none (no result: RORg inh, VP16 counter)
CN(CC(=O)Nc1ccc(Cl)c(C(F)(F)F)c1)C(=O)c1ccc(OCC2CCCO2)cc1 (centres undefined)	TDP1 cell CPT 18µM, TDP1 cell noCPT 16µM (no result: RORg inh, VP16 counter)
CCCC(C)NNC(=O)c1cc2ccccc2[nH]1 (centres undefined)	none
Cc1ccc(S(=O)(=O)Nc2nc3cc(C)c(C)cc3[nH]2)cc1	TDP1 cell CPT inconclusive, TDP1 cell noCPT inconclusive
Oc1c(C(Nc2cccc(C(F)(F)F)c2)c2cccnc2)ccc2cccnc12 (centres undefined)	RORg inh 2.51µM, TDP1 cell CPT inconclusive, VP16 counter 2.82µM, TDP1 cell noCPT inconclusive
